According to the supplement of paper PMC7411054:
Counter-ions that a name gives are not always drawn.

Columns and labels:
Test in all cases: phenotypically active (imaging signature differs from DMSO and reproducible) at any of 0.3-9 uM (binary (1 = active, 0 = inactive)); higher = active
Settings in all cases: treatment time: 24 h
A549-ACTB-RAB5A = test system: A549-ACTB-RAB5A
In short: (§1)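 Four wells per concentration (0.3, 1, 3 or 9 µM) were treated for 24 h in each of fifteen gene-edited reporter lines from A549, HepG2 and WPMY1 cells, then imaged live. After normalising live-cell features to solvent control wells, deviation was defined as ≥3 of 4 wells lying past the 95th percentile of control Euclidean distances. Reproducibility was defined as a median replicate Pearson correlation above the 95th percentile of non-replicates. Both had to hold for phenotypic activity.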

A549-CANX-COX4 = test system: A549-CANX-COX4
In short: as §1

A549-GM130-SQSTM1 = test system: A549-GM130-SQSTM1
In short: as §1

A549-TP53BP1-CLTA = test system: A549-TP53BP1-CLTA
In short: as §1

A549-TUBA1B-RELA = test system: A549-TUBA1B-RELA
In short: as §1

HepG2-ACTB-RAB5A = test system: HepG2-ACTB-RAB5A
In short: as §1

HepG2-CANX-COX4 = test system: HepG2-CANX-COX4
In short: as §1

HepG2-GM130-SQSTM1 = test system: HepG2-GM130-SQSTM1
In short: as §1

HepG2-TP53BP1-CLTA = test system: HepG2-TP53BP1-CLTA
In short: as §1

HepG2-TUBA1B-RELA = test system: HepG2-TUBA1B-RELA
In short: as §1

WPMY1-ACTB-RAB5A = test system: WPMY1-ACTB-RAB5A
In short: as §1

WPMY1-CANX-COX4 = test system: WPMY1-CANX-COX4
In short: as §1

WPMY1-GM130-SQSTM1 = test system: WPMY1-GM130-SQSTM1
In short: as §1

WPMY1-TP53BP1-CLTA = test system: WPMY1-TP53BP1-CLTA
In short: as §1

WPMY1-TUBA1B-RELA = test system: WPMY1-TUBA1B-RELA
In short: as §1

Measured: phenotypically active

N#CC(CCN1CCC(C(=O)O)(c2ccccc2)CC1)(c1ccccc1)c1ccccc1 [difenoxin]
inactive: A549-ACTB-RAB5A 0 | A549-CANX-COX4 0 | A549-GM130-SQSTM1 0 | A549-TP53BP1-CLTA 0 | A549-TUBA1B-RELA 0 | HepG2-ACTB-RAB5A 0 | HepG2-CANX-COX4 0 | HepG2-GM130-SQSTM1 0 | HepG2-TP53BP1-CLTA 0 | HepG2-TUBA1B-RELA 0 | WPMY1-ACTB-RAB5A 0 | WPMY1-CANX-COX4 0 | WPMY1-GM130-SQSTM1 0 | WPMY1-TP53BP1-CLTA 0 | WPMY1-TUBA1B-RELA 0

CCOc1cc(C=O)ccc1O [Ethylvanilline]
inactive: A549-ACTB-RAB5A 0 | A549-CANX-COX4 0 | A549-GM130-SQSTM1 0 | A549-TP53BP1-CLTA 0 | A549-TUBA1B-RELA 0 | HepG2-ACTB-RAB5A 0 | HepG2-CANX-COX4 0 | HepG2-GM130-SQSTM1 0 | HepG2-TP53BP1-CLTA 0 | HepG2-TUBA1B-RELA 0 | WPMY1-ACTB-RAB5A 0 | WPMY1-CANX-COX4 0 | WPMY1-GM130-SQSTM1 0 | WPMY1-TP53BP1-CLTA 0 | WPMY1-TUBA1B-RELA 0

CCCCCOc1ccc(C(=O)c2cccc3ccccc23)c2ccccc12
inactive: A549-ACTB-RAB5A 0 | A549-CANX-COX4 0 | A549-GM130-SQSTM1 0 | A549-TP53BP1-CLTA 0 | A549-TUBA1B-RELA 0 | HepG2-ACTB-RAB5A 0 | HepG2-CANX-COX4 0 | HepG2-GM130-SQSTM1 0 | HepG2-TP53BP1-CLTA 0 | HepG2-TUBA1B-RELA 0 | WPMY1-ACTB-RAB5A 0 | WPMY1-CANX-COX4 0 | WPMY1-GM130-SQSTM1 0 | WPMY1-TP53BP1-CLTA 0 | WPMY1-TUBA1B-RELA 0

CO[C@H](C)[C@](O)(C(=O)OCC1=CCN2CC[C@H](O)[C@@H]12)C(C)C [Heliotrine]
inactive: A549-ACTB-RAB5A 0 | A549-CANX-COX4 0 | A549-GM130-SQSTM1 0 | A549-TP53BP1-CLTA 0 | A549-TUBA1B-RELA 0 | HepG2-ACTB-RAB5A 0 | HepG2-CANX-COX4 0 | HepG2-GM130-SQSTM1 0 | HepG2-TP53BP1-CLTA 0 | HepG2-TUBA1B-RELA 0 | WPMY1-ACTB-RAB5A 0 | WPMY1-CANX-COX4 0 | WPMY1-GM130-SQSTM1 0 | WPMY1-TP53BP1-CLTA 0 | WPMY1-TUBA1B-RELA 0

C=C[C@]12CN(C)[C@@H]3[C@H]4CO[C@H](C[C@H]41)[C@]1(C(=O)Nc4ccccc41)[C@@H]32 [Gelsemine]
inactive: A549-ACTB-RAB5A 0 | A549-CANX-COX4 0 | A549-GM130-SQSTM1 0 | A549-TP53BP1-CLTA 0 | A549-TUBA1B-RELA 0 | HepG2-ACTB-RAB5A 0 | HepG2-CANX-COX4 0 | HepG2-GM130-SQSTM1 0 | HepG2-TP53BP1-CLTA 0 | HepG2-TUBA1B-RELA 0 | WPMY1-ACTB-RAB5A 0 | WPMY1-CANX-COX4 0 | WPMY1-GM130-SQSTM1 0 | WPMY1-TP53BP1-CLTA 0 | WPMY1-TUBA1B-RELA 0

O=C(O)CC[N+](=O)[O-] [3-Nitropropionic acid]
inactive: A549-ACTB-RAB5A 0 | A549-CANX-COX4 0 | A549-GM130-SQSTM1 0 | A549-TP53BP1-CLTA 0 | A549-TUBA1B-RELA 0 | HepG2-ACTB-RAB5A 0 | HepG2-CANX-COX4 0 | HepG2-GM130-SQSTM1 0 | HepG2-TP53BP1-CLTA 0 | HepG2-TUBA1B-RELA 0 | WPMY1-ACTB-RAB5A 0 | WPMY1-CANX-COX4 0 | WPMY1-GM130-SQSTM1 0 | WPMY1-TP53BP1-CLTA 0 | WPMY1-TUBA1B-RELA 0

C[C@@H](N)[C@@H](O)c1ccccc1 [phenylpropanolamine]
inactive: A549-ACTB-RAB5A 0 | A549-CANX-COX4 0 | A549-GM130-SQSTM1 0 | A549-TP53BP1-CLTA 0 | A549-TUBA1B-RELA 0 | HepG2-ACTB-RAB5A 0 | HepG2-CANX-COX4 0 | HepG2-GM130-SQSTM1 0 | HepG2-TP53BP1-CLTA 0 | HepG2-TUBA1B-RELA 0 | WPMY1-ACTB-RAB5A 0 | WPMY1-CANX-COX4 0 | WPMY1-GM130-SQSTM1 0 | WPMY1-TP53BP1-CLTA 0 | WPMY1-TUBA1B-RELA 0

CCOC(=O)C1(c2ccccc2)CCN(C)CC1 [meperidine]
inactive: A549-ACTB-RAB5A 0 | A549-CANX-COX4 0 | A549-GM130-SQSTM1 0 | A549-TP53BP1-CLTA 0 | A549-TUBA1B-RELA 0 | HepG2-ACTB-RAB5A 0 | HepG2-CANX-COX4 0 | HepG2-GM130-SQSTM1 0 | HepG2-TP53BP1-CLTA 0 | HepG2-TUBA1B-RELA 0 | WPMY1-ACTB-RAB5A 0 | WPMY1-CANX-COX4 0 | WPMY1-GM130-SQSTM1 0 | WPMY1-TP53BP1-CLTA 0 | WPMY1-TUBA1B-RELA 0

C/C=C1\C[C@@H](C)[C@](O)(CO)C(=O)OCC2=CCN3CC[C@@H](OC1=O)[C@@H]23 [Retrorsine]
inactive: A549-ACTB-RAB5A 0 | A549-CANX-COX4 0 | A549-GM130-SQSTM1 0 | A549-TP53BP1-CLTA 0 | A549-TUBA1B-RELA 0 | HepG2-ACTB-RAB5A 0 | HepG2-CANX-COX4 0 | HepG2-GM130-SQSTM1 0 | HepG2-TP53BP1-CLTA 0 | HepG2-TUBA1B-RELA 0 | WPMY1-ACTB-RAB5A 0 | WPMY1-CANX-COX4 0 | WPMY1-GM130-SQSTM1 0 | WPMY1-TP53BP1-CLTA 0 | WPMY1-TUBA1B-RELA 0

CCCN1CCC[C@@H]2Cc3n[nH]cc3C[C@H]21 [(-)-Quinpirole hydrochloride]
inactive: A549-ACTB-RAB5A 0 | A549-CANX-COX4 0 | A549-GM130-SQSTM1 0 | A549-TP53BP1-CLTA 0 | A549-TUBA1B-RELA 0 | HepG2-ACTB-RAB5A 0 | HepG2-CANX-COX4 0 | HepG2-GM130-SQSTM1 0 | HepG2-TP53BP1-CLTA 0 | HepG2-TUBA1B-RELA 0 | WPMY1-ACTB-RAB5A 0 | WPMY1-CANX-COX4 0 | WPMY1-GM130-SQSTM1 0 | WPMY1-TP53BP1-CLTA 0 | WPMY1-TUBA1B-RELA 0

CCN(CC)C(C)C(=O)c1ccccc1 (stereo not given) [amfepramone]
inactive: A549-ACTB-RAB5A 0 | A549-CANX-COX4 0 | A549-GM130-SQSTM1 0 | A549-TP53BP1-CLTA 0 | A549-TUBA1B-RELA 0 | HepG2-ACTB-RAB5A 0 | HepG2-CANX-COX4 0 | HepG2-GM130-SQSTM1 0 | HepG2-TP53BP1-CLTA 0 | HepG2-TUBA1B-RELA 0 | WPMY1-ACTB-RAB5A 0 | WPMY1-CANX-COX4 0 | WPMY1-GM130-SQSTM1 0 | WPMY1-TP53BP1-CLTA 0 | WPMY1-TUBA1B-RELA 0
